# Results as given in the supplement of paper PMC8728848.
# This excerpt belongs to a sample that is enriched for the strongest signals.
# Experiments:
# Experiment in all cases: glycan array binding signal (z-score within array); higher = stronger binding
# Settings in all cases: glycan notation: IUPAC condensed, linker removed
# Fuc(a1-2)Gal(b1-3)GalNAc = target: Fuc(a1-2)Gal(b1-3)GalNAc
# Summary of the method: (§1)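 Glycan array binding is given as a within-array Z-score, which can be read as non-binding when negative. The arrays, 3228 of them, came from the Consortium for Functional Glycomics database and were retained only where the protein sequence was available. Z-scores were averaged across arrays of the same protein sequence at different concentrations or buffers and across linkers.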
# [1] = target: Fuc(a1-2)Gal(b1-3)GalNAc(a1-3)[Fuc(a1-2)]Gal(b1-4)Glc
# Summary of the method: as §1
# [2] = target: Fuc(a1-2)Gal(b1-3)GalNAc(a1-3)[Fuc(a1-2)]Gal(b1-4)GlcNAc
# Summary of the method: as §1
# [3] = target: Fuc(a1-2)Gal(b1-3)[Fuc(a1-4)]GlcNAc(b1-3)[Fuc(a1-3)[Gal(b1-4)]GlcNAc(b1-6)]Gal(b1-4)Glc
# Summary of the method: as §1
# [4] = target: Fuc(a1-2)Gal(b1-4)GlcNAc(b1-3)GalNAc
# Summary of the method: as §1
# [5] = target: Fuc(a1-2)Gal(b1-4)GlcNAc6S
# Summary of the method: as §1
# [6] = target: Fuc(a1-2)Gal(b1-4)[Fuc(a1-3)]GlcNAc(b1-3)Gal(b1-4)[Fuc(a1-3)]GlcNAc
# Summary of the method: as §1
# [7] = target: Fuc(a1-2)[Gal(a1-3)]Gal(b1-4)Glc
# Summary of the method: as §1
# [8] = target: Fuc(a1-2)[Gal(a1-4)]Gal(b1-4)GlcNAc
# Summary of the method: as §1
# [9] = target: Fuc(a1-2)[GalNAc(b1-3)]Gal
# Summary of the method: as §1
# [10] = target: Fuc(a1-3)[Gal(b1-4)]GlcNAc(b1-3)GalNAc
# Summary of the method: as §1
# [11] = target: Fuc(a1-3)[Gal(b1-4)]GlcNAc(b1-6)[Gal(b1-3)GlcNAc(b1-3)]Gal(b1-4)Glc
# Summary of the method: as §1
# [12] = target: Fuc(a1-3)[GalNAc(b1-4)]GlcNAc
# Summary of the method: as §1
# [13] = target: Gal(a1-4)Gal(b1-3)GlcNAc(b1-2)Man(a1-3)[Gal(a1-4)Gal(b1-3)GlcNAc(b1-2)Man(a1-6)]Man(b1-4)GlcNAc(b1-4)GlcNAc
# Summary of the method: as §1
# [14] = target: Gal(b1-3)Gal(b1-4)GlcNAc(b1-2)Man(a1-3)[Gal(b1-3)Gal(b1-4)GlcNAc(b1-2)Man(a1-6)]Man(b1-4)GlcNAc(b1-4)GlcNAc
# Summary of the method: as §1
# [15] = target: Gal(b1-3)GlcNAc(b1-2)Man(a1-3)[Gal(b1-3)GlcNAc(b1-2)Man(a1-6)]Man(b1-4)GlcNAc(b1-4)GlcNAc
# Summary of the method: as §1
# [16] = target: Gal(b1-4)GlcNAc(b1-2)Man(a1-3)[Gal(b1-4)GlcNAc(b1-2)][GlcNAc(b1-4)]Man(b1-4)GlcNAc(b1-4)GlcNAc
# Summary of the method: as §1
# [17] = target: Gal(b1-4)GlcNAc(b1-2)Man(a1-3)[GlcNAc(b1-2)Man(a1-6)]Man(b1-4)GlcNAc(b1-4)GlcNAc
# Summary of the method: as §1
# [18] = target: Gal(b1-4)GlcNAc(b1-2)Man(a1-6)[Man(a1-3)]Man(b1-4)GlcNAc(b1-4)GlcNAc
# Summary of the method: as §1
# [19] = target: Gal(b1-4)GlcNAc(b1-2)[Gal(b1-4)GlcNAc(b1-6)]Man(a1-6)[Gal(b1-4)GlcNAc(b1-2)Man(a1-3)]Man(b1-4)GlcNAc(b1-4)[Fuc(a1-6)]GlcNAc
# Summary of the method: as §1
# [20] = target: Gal(b1-4)GlcNAc(b1-6)GalNAc
# Summary of the method: as §1
# [21] = target: Gal3S(b1-4)[Fuc(a1-3)]Glc6S
# Summary of the method: as §1
# GalNAc3S(b1-4)GlcNAc = target: GalNAc3S(b1-4)GlcNAc
# Summary of the method: as §1
# Glc(b1-4)Glc = target: Glc(b1-4)Glc
# Summary of the method: as §1
# [22] = target: GlcNAc(b1-2)Man(a1-3)[GlcNAc(b1-2)Man(a1-6)]Man(b1-4)GlcNAc(b1-4)GlcNAc
# Summary of the method: as §1
# [23] = target: GlcNAc(b1-3)[GlcNAc(b1-6)]GalNAc
# Summary of the method: as §1
# Kdn(a2-3)Gal(b1-4)Glc = target: Kdn(a2-3)Gal(b1-4)Glc
# Summary of the method: as §1
# [24] = target: Man(a1-2)Man(a1-3)[Man(a1-2)Man(a1-6)]Man(a1-6)[Man(a1-2)Man(a1-2)Man(a1-3)]Man
# Summary of the method: as §1
# [25] = target: Man(a1-2)Man(a1-6)[Man(a1-3)]Man(a1-6)[Man(a1-2)Man(a1-2)Man(a1-3)]Man
# Summary of the method: as §1
# [26] = target: Man(a1-3)[Man(a1-6)]Man(a1-6)[Man(a1-2)Man(a1-3)]Man(b1-4)GlcNAc(b1-4)GlcNAc
# Summary of the method: as §1
# [27] = target: Man(a1-3)[Man(a1-6)]Man(a1-6)[Man(a1-3)]Man(b1-4)GlcNAc(b1-4)GlcNAc
# Summary of the method: as §1
# [28] = target: Man(a1-3)[Man(a1-6)]Man(b1-4)GlcNAc(b1-4)GlcNAc
# Summary of the method: as §1
# [29] = target: Neu5Ac(a2-3)Gal(b1-3)GalNAc(b1-4)[Neu5Ac(a2-3)]Gal(b1-4)Glc
# Summary of the method: as §1
# [30] = target: Neu5Ac(a2-3)Gal(b1-4)[Fuc(a1-3)]GlcNAc(b1-3)Gal(b1-4)[Fuc(a1-3)]GlcNAc(b1-3)Gal(b1-4)[Fuc(a1-3)]GlcNAc
# Summary of the method: as §1
# Neu5Ac(a2-6)Gal = target: Neu5Ac(a2-6)Gal
# Summary of the method: as §1
# [31] = target: Neu5Ac(a2-6)Gal(b1-4)GlcNAc(b1-2)Man(a1-3)[Neu5Ac(a2-6)Gal(b1-4)GlcNAc(b1-2)Man(a1-6)]Man(b1-4)GlcNAc(b1-4)GlcNAc
# Summary of the method: as §1
# [32] = target: Neu5Ac(a2-6)Gal(b1-4)GlcNAc(b1-2)Man(a1-3)[Neu5Ac(a2-6)Gal(b1-4)GlcNAc(b1-2)Man(a1-6)]Man(b1-4)GlcNAc(b1-4)[Fuc(a1-6)]GlcNAc
# Summary of the method: as §1
# [33] = target: Neu5Ac(a2-6)Gal(b1-4)GlcNAc(b1-2)Man(a1-6)[Man(a1-3)]Man(b1-4)GlcNAc(b1-4)GlcNAc
# Summary of the method: as §1
# [34] = target: Neu5Ac(a2-6)Gal(b1-4)GlcNAc(b1-3)GalNAc
# Summary of the method: as §1
# Neu5Ac(a2-6)GalNAc = target: Neu5Ac(a2-6)GalNAc
# Summary of the method: as §1
# [35] = target: Neu5Ac(a2-6)GalNAc(b1-4)GlcNAc6S
# Summary of the method: as §1
binder,measurement,setting,value
SalT (Orysata sativa) (protein) MTLVKIGLWGGNGGSAQDISVPPKKLLGVTIYSSDAIRSIAFNYIGVDGQEYAIGPWGGGEGTSTEIKLGSSEHIKEISGTHGPVYDLADIVTYLKIVTSANNTYEAGVPNGKEFSIPLQDSGHVVGFFGRSGTLIDAIGIYVHPILEQKLISEEDLNSAVDHHHHHH,glycan array binding signal (z-score),Fuc(a1-2)Gal(b1-3)GalNAc,-0.283
same,glycan array binding signal (z-score),[1],-0.306
same,glycan array binding signal (z-score),[2],-0.31
same,glycan array binding signal (z-score),[3],-0.307
same,glycan array binding signal (z-score),[4],-0.307
same,glycan array binding signal (z-score),[5],-0.308
same,glycan array binding signal (z-score),[6],-0.308
same,glycan array binding signal (z-score),[7],-0.308
same,glycan array binding signal (z-score),[8],-0.309
same,glycan array binding signal (z-score),[9],-0.31
same,glycan array binding signal (z-score),[10],-0.301
same,glycan array binding signal (z-score),[11],-0.31
same,glycan array binding signal (z-score),[12],-0.306
same,glycan array binding signal (z-score),[13],3.59
same,glycan array binding signal (z-score),[14],3.71
same,glycan array binding signal (z-score),[15],3.69
same,glycan array binding signal (z-score),[16],0.03
same,glycan array binding signal (z-score),[17],2.65
same,glycan array binding signal (z-score),[18],4.64
same,glycan array binding signal (z-score),[19],0.799
same,glycan array binding signal (z-score),[20],-0.307
same,glycan array binding signal (z-score),[21],-0.3
same,glycan array binding signal (z-score),GalNAc3S(b1-4)GlcNAc,-0.306
same,glycan array binding signal (z-score),Glc(b1-4)Glc,-0.309
same,glycan array binding signal (z-score),[22],4.06
same,glycan array binding signal (z-score),[23],-0.309
same,glycan array binding signal (z-score),Kdn(a2-3)Gal(b1-4)Glc,-0.306
same,glycan array binding signal (z-score),[24],-0.304
same,glycan array binding signal (z-score),[25],-0.282
same,glycan array binding signal (z-score),[26],5.46
same,glycan array binding signal (z-score),[27],3.62
same,glycan array binding signal (z-score),[28],4.94
same,glycan array binding signal (z-score),[29],-0.304
same,glycan array binding signal (z-score),[30],-0.305
same,glycan array binding signal (z-score),Neu5Ac(a2-6)Gal,-0.305
same,glycan array binding signal (z-score),[31],2.81
same,glycan array binding signal (z-score),[32],0.435
same,glycan array binding signal (z-score),[33],4.96
same,glycan array binding signal (z-score),[34],-0.296
same,glycan array binding signal (z-score),Neu5Ac(a2-6)GalNAc,-0.307
same,glycan array binding signal (z-score),[35],-0.303
